Assay [1] can be described thus: Quantitative High-Throughput drug screen in 47 multiple myeloma cell lines against the NCATS MIPE library collection: LP1_DSMZ cell viability assay (AID 1918982). Also: nearly all actives have a fitted effect of over 35% in size. Summed up:
(§1)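 500 cells/well; MIPE 4.0 drugs pin-transferred; 48 h, 37C, 5% CO2. CellTiter-Glo, 5 min RT, luminescence. Controls: DMSO 100%, media 0%.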

Assay [2] can be described thus: Quantitative High-Throughput drug screen in 47 multiple myeloma cell lines against the NCATS MIPE library collection: KMS28PE_JCRB cell viability assay (AID 1918983). Also: nearly all actives have a fitted effect of over 35% in size. Also: potency is read from the fitted curve at half-maximal effect. The method, boiled down:
as §1

Assay [3] is described as follows: Quantitative High-Throughput drug screen in 47 multiple myeloma cell lines against the NCATS MIPE library collection: L363_DSMZ cell viability assay (AID 1918984). Also: nearly all actives have a fitted effect of over 40% in size. Also: potency is read from the fitted curve at half-maximal effect. Summed up:
as §1

Assay [4] can be described thus: Quantitative High-Throughput drug screen in 47 multiple myeloma cell lines against the NCATS MIPE library collection: KMS34_JCRB cell viability assay (AID 1918985). Also: nearly all actives have a fitted effect of over 40% in size. Also: potency is read from the fitted curve at half-maximal effect. Summed up: as §1
Assay [5] can be described thus: Quantitative High-Throughput drug screen in 47 multiple myeloma cell lines against the NCATS MIPE library collection: OCIMY5_PLB cell viability assay (AID 1918988). Also: nearly all actives have a fitted effect of over 65% in size. Also: potency is read from the fitted curve at half-maximal effect. Summed up:
as §1

The nature of assay [6]: Quantitative High-Throughput drug screen in 47 multiple myeloma cell lines against the NCATS MIPE library collection: OPM1_PLB cell viability assay (AID 1918989). Also: nearly all actives have a fitted effect of over 40% in size. Also: potency is read from the fitted curve at half-maximal effect. Summed up:
as §1

Assay [7] can be described thus: Quantitative High-Throughput drug screen in 47 multiple myeloma cell lines against the NCATS MIPE library collection: SKMM1_PLB cell viability assay (AID 1919863). Also: nearly all actives have a fitted effect of over 35% in size. Also: potency is read from the fitted curve at half-maximal effect. Particulars: SKMM1 myeloma viability, CellTiter-Glo ATP, 48 h; viability: hits give low values. The method, boiled down: as §1
A short description of assay [8]: Quantitative High-Throughput drug screen in 47 multiple myeloma cell lines against the NCATS MIPE library collection: OCIMY7_PLB cell viability assay (AID 1918987). Also: nearly all actives have a fitted effect of over 65% in size. Also: potency is read from the fitted curve at half-maximal effect. As to conditions: OCI-MY7 myeloma viability, CellTiter-Glo ATP, 48 h; viability (% of DMSO): at 45.8 µM (top of the series). The method, boiled down: as §1
A short description of assay [9]: Quantitative High-Throughput drug screen in 47 multiple myeloma cell lines against the NCATS MIPE library collection: MM1R_ATCC cell viability assay (AID 1918981). Also: nearly all actives have a fitted effect of over 35% in size. Summed up: as §1

Inconclusive results are not listed. A number with no mark means an inactive call. The source made the active and inactive calls. Calls follow the shape of the dose curve; as a rule, active = well fitted cell-killing curve with a large enough effect; inconclusive = small, poorly fitted or top-dose-only effect, or effect the other way; inactive = no such curve, though single readings can be large or run the other way.

Drawing on PubChem BioAssay (NCATS), this text covers Potency and viability for 38 compounds.

Take `CCCCCCCCCCCCCCCC(=O)OC[C@@H](NC(=O)C(Cl)Cl)[C@H](O)c1ccc([N+](=O)[O-])cc1`: the Potency entry in [1], in [2], in assay [3], in assay [4], in [5] and in [6] was “inactive” each time.
A word on the viability: it is a read-out of living cells in per cent, often relative to untreated cells. Take `C[C@@H](NCc1cc2ccccc2[nH]1)c1cccc2ccccc12`: the Potency result in assay [1], in assay [2], in assay [5] and in assay [6] was “inactive” throughout. Moreover, the viability in assay [7] is 132%.
With `CON=C(C(=O)N[C@@H]1C(=O)N2C(C(=O)O)=C(CSC(=O)c3ccco3)CS[C@H]12)c1csc(N)n1`, the Potency result in assay [1], in assay [2], in assay [8] and in assay [6] was “inactive” throughout. Also, the viability in assay [7] is 134%.
For `Cc1coc2c1C(=O)C(=O)c1c-2ccc2c(C)cccc12`, the Potency in assay [2] is 8.33 µM (active); in assay [4] it was 0.166 µM (active); in assay [8], 5.9 µM (active); in assay [5], 14.8 µM (active); in assay [6], 2.96 µM (active); in [7], 14.8 µM (active).
Regarding `CCCCOc1ccc(C(=O)Nc2ccc(F)cc2F)cc1`, the Potency result in assay [1], in [3], in assay [5] and in assay [6] was “inactive” in each case. Further, in [8], the Potency was 0.105 µM (active).
For `Cc1cn([C@@H]2O[C@H](CO)[C@@H](O)[C@H]2F)c(=O)[nH]c1=O`, the Potency entry in assay [9], in assay [2], in assay [4] and in [6] was “inactive” in each case.
Take `Oc1ccc([C@@H]2Oc3ccc(O)cc3[C@@H]3CCC[C@@H]32)cc1`: the Potency in assay [2] was 23.5 µM (active); in assay [4] it was 23.5 µM (active); in assay [8], 1.18 µM (active); in [5], 14.8 µM (active); in assay [6] it was 16.6 µM (active); in assay [7] it was 10.5 µM (active). Moreover, the Potency result in assay [3] was “inactive”.
Regarding `C[C@]12C=CC(=O)N[C@@H]1CC[C@H]1[C@H]3CC[C@@H](C(=O)Nc4cc(C(F)(F)F)ccc4C(F)(F)F)[C@@]3(C)CC[C@@H]12`, the Potency result in assay [1] is “inactive”. The Potency in assay [2] was 20.9 µM (active); in assay [8], 16.6 µM (active); in assay [5], 16.6 µM (active).
In the case of `COc1cc(OC)c(NC(=O)Nc2cc(C)on2)cc1Cl`, the Potency result in assay [1], in assay [3], in assay [4] and in assay [6] was “inactive” each time. For the same compound, the viability in assay [7] was 145%.
Consider `Cc1onc(-c2ccccc2)c1C(=O)N[C@@H]1C(=O)N2[C@@H](C(=O)O)C(C)(C)S[C@@H]12`, for which the Potency entry in assay [9], in [8] and in assay [6] was “inactive” in each case. The viability in [7] is 123%.
As to `C[C@@H](Cc1cc2c(c(C(N)=O)c1)N(CCCO)CC2)NCCOc1ccccc1OCC(F)(F)F`, the Potency entry in assay [9], in assay [2], in assay [4] and in assay [6] was “inactive” throughout.
For `Nc1ccn(C[C@@H](CO)OCP(=O)(O)O)c(=O)n1`, the Potency entry in assay [1], in [2] and in [4] was “inactive” throughout.
Consider `C[C@H](NC(=O)[C@@H](O)c1cc(F)cc(F)c1)C(=O)N[C@@H]1C(=O)N(C)c2ccccc2-c2ccccc21`, for which the Potency result in assay [1], in assay [2], in assay [4] and in assay [6] was “inactive” throughout.
For `COc1ccc(Nc2nccc(NCCO)n2)cc1`, the Potency entry in [3] was “inactive”.
As for `Cc1cncc2cccc(S(=O)(=O)N3CCCN(C(=O)CN)C[C@@H]3C)c12`, the Potency entry in assay [1], in [3] and in assay [6] was “inactive” throughout. In addition, the Potency is 18.7 µM (active) in [2] and 11.8 µM (active) in [8].
Consider `Cc1cc(-c2nnc3n2CCCCC3)c(C)n1-c1ccccc1`, for which the Potency result in assay [1], in [2] and in [6] was “inactive” throughout. In addition, the Potency in assay [5] is 23.5 µM (active).
On to `Nc1nc2c(c(=O)[nH]1)N(C=O)[C@H](CNc1ccc(C(=O)N[C@@H](CCC(=O)O)C(=O)O)cc1)CN2`, for which the Potency result in [4], in [5] and in assay [6] was “inactive” throughout.
`C[N+]1(C)[C@@H]2C[C@@H](OC(=O)C(O)(c3cccs3)c3cccs3)C[C@H]1[C@@H]1O[C@@H]12`: the Potency entry in [1], in [2], in [3], in [5] and in assay [6] was “inactive” each time.
`O=C(NNC(=O)c1ccc(CNS(=O)(=O)c2ccc(F)c(Cl)c2)cc1)c1ccccc1`: the Potency entry in assay [9], in assay [2], in [4] and in assay [5] was “inactive” throughout. The viability in [7] was 126%.
Turning to `Cn1cnc2c(F)c(Nc3ccc(Br)cc3F)c(C(=O)NOCCO)cc21`, the Potency entry in assay [1], in assay [2], in assay [5] and in [6] was “inactive” each time. Further, the viability in assay [7] is 115%.
Turning to `CCN1CCN(C(=O)N[C@H](C(=O)N[C@@H]2C(=O)N3C(C(=O)O)=C(CSc4nnnn4C)CS[C@@H]23)c2ccc(O)cc2)C(=O)C1=O`, the Potency result in assay [1], in assay [2], in [8], in assay [5] and in assay [6] was “inactive” in each case.
Turning to `CCCCCCCN(CC)CCCC(O)c1ccc(NS(C)(=O)=O)cc1` (stereo not given), the Potency result in assay [9] and in [4] was “inactive” in each case.
`C[C@@]12C[C@@]3(O)O[C@@H](O1)[C@]1(COC(=O)c4ccccc4)[C@@H]3C[C@@]12O[C@@H]1O[C@H](CO)[C@@H](O)[C@H](O)[C@@H]1O`: the Potency entry in assay [1], in [2], in assay [3], in [8], in assay [5] and in assay [6] was “inactive” each time.
Regarding `Cc1cc(O)c2c(c1)C(=O)c1cccc(O)c1C2=O`, the Potency result in assay [1], in assay [2], in assay [3], in assay [4] and in [8] was “inactive” each time.
As to `O=C(O)[C@H](CC(=O)N1C[C@@H]2CCCC[C@H]2C1)Cc1ccccc1`, the Potency entry in assay [1] and in assay [6] was “inactive” throughout.
Take `CC(=O)N[C@@H]1[C@H](O[C@@H]2c3ccc(c(Cl)c3)Oc3cc4cc(c3O[C@H]3O[C@H](CO)[C@@H](O)[C@H](O)[C@H]3NC(=O)CCCCCCCC(C)C)Oc3ccc(cc3Cl)C[C@H]3NC(=O)[C@H](N)c5ccc(O)c(c5)Oc5cc(O)cc(c5)[C@H](NC3=O)C(=O)N[C@H]4C(=O)N[C@H]3C(=O)N[C@@H]2C(=O)N[C@@H](C(=O)O)c2cc(O)cc(O[C@H]4O[C@H](CO)[C@@H](O)[C@H](O)[C@H]4O)c2-c2cc3ccc2O)O[C@H](CO)[C@@H](O)[C@@H]1O`: the Potency entry in assay [9], in assay [3] and in assay [4] was “inactive” each time. Further, the viability in assay [7] was 107%.
For the compound `CN(N=O)C(=O)N[C@H]1C(O)OC(CO)[C@@H](O)[C@H]1O` (stereo not given in full), the Potency entry in [1], in assay [3], in [8] and in assay [6] was “inactive” each time.
Consider `CC(Cc1ccc(O)c(O)c1)(NN)C(=O)O` (stereo not given), for which, in assay [3], the Potency result was “inactive”. In assay [7], the Potency is 16.6 µM (active).
Regarding `c1cc(CN2CCCNCCNCCCNCC2)ccc1CN1CCCNCCNCCCNCC1`, the Potency entry in assay [3], in [4] and in assay [6] was “inactive” throughout. Moreover, the viability in [7] was 136%.
As for `CCCCCN=C(N)NN=Cc1c[nH]c2ccc(OC)cc12`, the Potency in assay [2] was 10.5 µM (active); in [3], 2.09 µM (active); in [4] it was 7.43 µM (active); in assay [8] it was 2.96 µM (active); in assay [5], 3.72 µM (active); in assay [6], 11.8 µM (active). Also, in assay [7], the Potency was 0.296 µM (active).
Consider `CC(=O)NC(CS)C(=O)O` (stereo not given), for which the Potency result in assay [1] and in assay [4] was “inactive” each time.
Consider `CC(Oc1ccc(O)cc1)(P(=O)(O)O)P(=O)(O)O`, for which the Potency result in assay [1], in assay [2], in assay [3] and in assay [4] was “inactive” in each case. Moreover, in assay [7], the viability was 108%.
As for `O=C(O)C(=O)Nc1cccc(C2=NN=N[N]2)c1`, the Potency entry in assay [1], in assay [2], in assay [4], in [5] and in assay [6] was “inactive” in each case. Also, in [7], the viability was 129%.
Regarding `O=c1[nH]c(=O)n([C@H]2C[C@@H](O)[C@@H](CO)O2)cc1C=CBr`, the Potency entry in assay [1], in [2], in assay [3] and in assay [4] was “inactive” throughout. In addition, the Potency in [6] was 0.105 µM (active).
With `CC(C)N(CC[C@H](c1ccccc1)c1cc(CO)ccc1O)C(C)C`, the Potency entry in assay [1], in [2], in [3] and in assay [4] was “inactive” in each case.
Turning to `O=C(C=CC=Cc1ccc2c(c1)OCO2)N1CCCCC1`, the Potency entry in assay [1], in [2], in assay [4], in assay [8] and in [6] was “inactive” each time.
As for `O=C(O)CCCCC(CCSCc1ccccc1)SCc1ccccc1` (stereo not given), the Potency result in assay [9] and in assay [4] was “inactive” throughout. For the same compound, the Potency in assay [3] was 13.2 µM (active). In addition, the viability in [7] is 120%.
With `O=C(Nc1nnc(-c2ccco2)o1)c1cc(-c2ccccc2)nc2ccccc12`, the Potency in [8] was 16.6 µM (active); in assay [5] it was 18.7 µM (active); in [6], 20.9 µM (active).
